Inconclusive results are not listed. The source made the active and inactive calls. Calls come from the whole dose curve; as a rule, active = well fitted curve in the direction sought with a large enough effect in the repeat runs; inconclusive = weak or mixed curves; inactive = no such curve, though single readings can be large; an effect the other way counts as inactive or inconclusive.
Assays:
[1] = Caspase-3/7 induction in HepG2 cells by small molecules, qHTS assay (AID 1346978); note: nearly all actives have a fitted effect of over 15% in size
How it was run: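 Wild-type HepG2 cells, 2,000/well, settled 5 hr at 37 C and 5% CO2, then compound-treated for 17 hr; caspase-3/7 activity read by luminescent Caspase-Glo 3/7 after 30 min at room temperature.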

[2] = Caspase-3/7 induction in CHO-K1 cells by small molecules, qHTS cell viability counter screen (AID 1346979); note: nearly all actives have a fitted effect of over 35% in size; note: potency is the fitted concentration of half-maximal effect
How it was run: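 CellTiter-Fluor viability check, qHTS format: wild-type CHO-K1, 16hr compound treatment, 1hr reagent incubation, fluorescence read.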

[3] = Caspase-3/7 induction in CHO-K1 cells by small molecules, qHTS assay (AID 1346980); note: nearly all actives have a fitted effect of over 15% in size
How it was run: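 Wild-type CHO-K1 cells exposed to compounds for 17hr at 37 C, 5% CO2. Caspase-3/7 activity then measured by Caspase-Glo 3/7 luminescence after 30min at room temperature.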

[4] = Caspase-3/7 induction in HepG2 cells by small molecules, qHTS cell viability counter screen (AID 1346981); note: nearly all actives have a fitted effect of over 30% in size; note: potency is the fitted concentration of half-maximal effect; for activity change, negative = cytotoxicity: series mostly up to about 92 µM
How it was run: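 Wild-type HepG2 cells, 2,000/well, settled 5 hr at 37 C, 5% CO2 before compound addition. Viability read by CellTiter-Fluor fluorescence, reagent added after 16 hr compound exposure, then 1 hr at 37C, in the same wells as the caspase read.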

[5] = biological target: Nuclear receptor subfamily 1 group I member 2 (Homo sapiens) (UniProt O75469); test: Human pregnane X receptor (PXR) small molecule agonists, qHTS assay (AID 1346982); note: nearly all actives have a fitted effect of over 35% in size; note: potency is the fitted concentration of half-maximal effect
How it was run: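 PXR-Luc HepG2 reporter cells (CYP3A4-driven luciferase) in 5% charcoal-stripped FBS medium, plated 5 h before compound addition, then treated 24 h at 37C. Luciferase read by ONE-Glo luminescence after 30 min at room temperature.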

[6] = biological target: Cytochrome P450 2D6 (Homo sapiens) (UniProt P10635); test: Cytochrome P450 Family 2 Subfamily D Member 6 (CYP2D6) small molecule antagonists: luciferase reporter qHTS assay (AID 1671196); note: nearly all actives have a fitted effect of over 50% in size; note: potency is the fitted concentration of half-maximal effect; for activity change, negative = inhibition: series mostly up to about 120 µM
How it was run: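 Cell-free P450-Glo system: CYP2D6 with proluciferin substrate was pre-incubated with compound for 10 min, then reacted with NADPH regeneration for 1 h at room temperature. Luciferin product was detected after 20 min, and data were reported as relative luminescence units.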

[7] = biological target: Cytochrome P450 2C19 (Homo sapiens) (UniProt P33261); test: Cytochrome P450 Family 2 Subfamily C Member 19 (CYP2C19) small molecule antagonists: luciferase reporter qHTS assay (AID 1671197); note: nearly all actives have a fitted effect of over 65% in size; note: potency is the fitted concentration of half-maximal effect; for activity change, negative = inhibition: series mostly up to about 120 µM
How it was run: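 Quantitative high-throughput screen of the Tox21 library using CYP2C19 with proluciferin substrate. Reaction: NADPH regeneration, 37C, 1 h, after 10 min compound preincubation at room temperature. Readout: luminescence.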

[8] = biological target: Cytochrome P450 2C9 (Homo sapiens) (UniProt P11712); test: Cytochrome P450 Family 2 Subfamily C Member 9 (CYP2C9) small molecule antagonists: luciferase reporter qHTS assay (AID 1671198); note: nearly all actives have a fitted effect of over 50% in size; note: potency is the fitted concentration of half-maximal effect; for activity change, negative = inhibition: series mostly up to about 120 µM
How it was run: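 P450-Glo proluciferin substrate with CYP2C9 enzyme; 10 min RT preincubation, then NADPH regeneration 1 h at 37C; luciferin detection reagent 20 min RT, luminescence in relative luminescence units.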

[9] = biological target: Cytochrome P450 1A2 (Homo sapiens) (UniProt P05177); test: Cytochrome P450 Family 1 Subfamily A Member 2 (CYP1A2) small molecule antagonists: luciferase reporter qHTS assay (AID 1671199); note: nearly all actives have a fitted effect of over 50% in size; note: potency is the fitted concentration of half-maximal effect; for activity change, negative = inhibition: series mostly up to about 120 µM
How it was run: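 P450-Glo CYP1A2 enzyme–proluciferin substrate mix with compound 10 min at room temperature, then NADPH regeneration 1 h at room temperature. Luciferin detection reagent added, luminescence read after 20 min; furafylline positive control.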

[10] = biological target: Voltage-gated inwardly rectifying potassium channel KCNH2 (Homo sapiens) (UniProt Q12809); test: Human Ether-a-go-go-Related Gene (hERG) channel small molecule antagonists: fluorescence cell-based qHTS assay (AID 1671200);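 note: hERG-expressing U2OS cells given a thallium stimulus after FluxOR II dye loading; series mostly up to about 77 µM; nearly all actives have a fitted effect of over 50% in size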
How it was run: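 Kinetic two-minute fluorescence traces, sampled at 1 s, were collected following thallium stimulus of U2OS cells (1000 per well) that had been cultured overnight at 37 C and loaded with FluxOR II.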

[11] = biological target: Cytochrome P450 3A4 (Homo sapiens) (UniProt P08684); test: Cytochrome P450 Family 3 Subfamily A Member 4 (CYP3A4) small molecule antagonists: luciferase reporter qHTS assay (AID 1671201); note: nearly all actives have a fitted effect of over 50% in size; note: potency is the fitted concentration of half-maximal effect; for activity change, negative = inhibition: series mostly up to about 120 µM
How it was run: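 Proluciferin-to-luciferin conversion by CYP3A4, NADPH-regenerated, 1 h RT; luminescence read as RLU. Ketoconazole as control.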
% is set by controls: 0 for no effect and ±100 for the full control effect.

Nuclear receptor subfamily 1 group I member 2 (Homo sapiens), sequence (O75469 whole entry, looked up): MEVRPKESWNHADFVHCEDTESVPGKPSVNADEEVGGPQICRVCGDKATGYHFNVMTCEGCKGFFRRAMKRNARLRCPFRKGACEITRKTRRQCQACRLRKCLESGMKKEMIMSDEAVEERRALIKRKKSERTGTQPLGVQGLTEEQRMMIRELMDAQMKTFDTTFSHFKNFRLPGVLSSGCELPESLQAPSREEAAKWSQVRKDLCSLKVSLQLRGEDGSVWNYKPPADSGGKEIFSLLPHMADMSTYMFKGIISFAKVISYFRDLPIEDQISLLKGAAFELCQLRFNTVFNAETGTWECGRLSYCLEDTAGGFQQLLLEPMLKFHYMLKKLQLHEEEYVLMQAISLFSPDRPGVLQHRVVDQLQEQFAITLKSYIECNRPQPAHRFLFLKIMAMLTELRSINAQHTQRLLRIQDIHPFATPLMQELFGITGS
Cytochrome P450 2D6 (Homo sapiens), sequence (P10635 whole entry, looked up): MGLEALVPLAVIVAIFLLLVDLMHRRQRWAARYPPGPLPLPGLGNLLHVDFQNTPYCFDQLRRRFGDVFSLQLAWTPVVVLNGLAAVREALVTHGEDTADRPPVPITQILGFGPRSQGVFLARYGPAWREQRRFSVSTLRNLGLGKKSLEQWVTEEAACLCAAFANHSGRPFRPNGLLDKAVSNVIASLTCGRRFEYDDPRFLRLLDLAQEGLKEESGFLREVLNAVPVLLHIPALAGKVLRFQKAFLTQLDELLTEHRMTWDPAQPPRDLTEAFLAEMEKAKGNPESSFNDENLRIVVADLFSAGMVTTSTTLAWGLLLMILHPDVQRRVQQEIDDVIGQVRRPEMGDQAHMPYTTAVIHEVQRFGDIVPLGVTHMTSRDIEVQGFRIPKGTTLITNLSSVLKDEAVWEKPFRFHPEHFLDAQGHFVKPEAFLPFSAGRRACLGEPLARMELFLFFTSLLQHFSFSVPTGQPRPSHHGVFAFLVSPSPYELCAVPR
Cytochrome P450 2C9 (Homo sapiens), sequence (P11712 whole entry, looked up): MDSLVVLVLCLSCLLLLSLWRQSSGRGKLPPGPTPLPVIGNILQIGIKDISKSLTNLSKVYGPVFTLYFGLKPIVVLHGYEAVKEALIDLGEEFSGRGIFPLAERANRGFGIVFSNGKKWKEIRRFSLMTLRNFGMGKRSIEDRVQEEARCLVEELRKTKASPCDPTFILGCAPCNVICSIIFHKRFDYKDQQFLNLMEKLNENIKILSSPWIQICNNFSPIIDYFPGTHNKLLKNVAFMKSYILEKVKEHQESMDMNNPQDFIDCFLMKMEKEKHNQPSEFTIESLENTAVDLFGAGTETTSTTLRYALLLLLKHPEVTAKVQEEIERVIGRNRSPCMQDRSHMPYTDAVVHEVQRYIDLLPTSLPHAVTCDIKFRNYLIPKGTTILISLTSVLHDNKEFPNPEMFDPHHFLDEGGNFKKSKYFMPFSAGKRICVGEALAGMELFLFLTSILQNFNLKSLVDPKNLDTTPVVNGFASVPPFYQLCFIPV
Voltage-gated inwardly rectifying potassium channel KCNH2 (Homo sapiens), sequence (Q12809 whole entry, looked up): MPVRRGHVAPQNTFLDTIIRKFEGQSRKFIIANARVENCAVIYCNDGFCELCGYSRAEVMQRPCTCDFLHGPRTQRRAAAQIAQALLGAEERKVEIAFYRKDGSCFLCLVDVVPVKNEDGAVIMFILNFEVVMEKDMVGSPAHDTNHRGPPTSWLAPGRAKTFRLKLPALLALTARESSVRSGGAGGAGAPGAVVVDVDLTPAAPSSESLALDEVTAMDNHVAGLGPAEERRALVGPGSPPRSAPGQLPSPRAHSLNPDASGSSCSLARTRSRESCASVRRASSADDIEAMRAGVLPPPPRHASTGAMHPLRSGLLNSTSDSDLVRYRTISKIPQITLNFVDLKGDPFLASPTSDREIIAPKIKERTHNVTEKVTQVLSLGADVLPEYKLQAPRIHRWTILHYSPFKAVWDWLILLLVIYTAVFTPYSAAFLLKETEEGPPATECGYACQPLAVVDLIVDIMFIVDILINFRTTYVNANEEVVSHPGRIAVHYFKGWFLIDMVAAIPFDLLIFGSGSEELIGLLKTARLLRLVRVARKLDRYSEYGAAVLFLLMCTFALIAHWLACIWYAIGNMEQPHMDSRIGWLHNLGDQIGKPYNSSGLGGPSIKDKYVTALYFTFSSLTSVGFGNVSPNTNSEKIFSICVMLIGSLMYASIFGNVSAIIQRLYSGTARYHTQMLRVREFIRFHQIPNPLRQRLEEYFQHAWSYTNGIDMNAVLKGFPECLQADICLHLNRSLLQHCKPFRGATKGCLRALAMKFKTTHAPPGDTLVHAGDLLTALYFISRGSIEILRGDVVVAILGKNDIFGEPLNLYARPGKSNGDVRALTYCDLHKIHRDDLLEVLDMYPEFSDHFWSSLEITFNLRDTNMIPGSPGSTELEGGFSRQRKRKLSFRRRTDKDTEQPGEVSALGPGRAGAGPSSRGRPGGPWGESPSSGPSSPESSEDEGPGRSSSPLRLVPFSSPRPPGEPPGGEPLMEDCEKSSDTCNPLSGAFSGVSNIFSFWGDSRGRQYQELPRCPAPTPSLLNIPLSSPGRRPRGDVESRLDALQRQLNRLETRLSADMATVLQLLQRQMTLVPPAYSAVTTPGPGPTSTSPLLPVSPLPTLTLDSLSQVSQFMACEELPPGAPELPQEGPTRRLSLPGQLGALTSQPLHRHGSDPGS
Cytochrome P450 2C19 (Homo sapiens), sequence (P33261 whole entry, looked up): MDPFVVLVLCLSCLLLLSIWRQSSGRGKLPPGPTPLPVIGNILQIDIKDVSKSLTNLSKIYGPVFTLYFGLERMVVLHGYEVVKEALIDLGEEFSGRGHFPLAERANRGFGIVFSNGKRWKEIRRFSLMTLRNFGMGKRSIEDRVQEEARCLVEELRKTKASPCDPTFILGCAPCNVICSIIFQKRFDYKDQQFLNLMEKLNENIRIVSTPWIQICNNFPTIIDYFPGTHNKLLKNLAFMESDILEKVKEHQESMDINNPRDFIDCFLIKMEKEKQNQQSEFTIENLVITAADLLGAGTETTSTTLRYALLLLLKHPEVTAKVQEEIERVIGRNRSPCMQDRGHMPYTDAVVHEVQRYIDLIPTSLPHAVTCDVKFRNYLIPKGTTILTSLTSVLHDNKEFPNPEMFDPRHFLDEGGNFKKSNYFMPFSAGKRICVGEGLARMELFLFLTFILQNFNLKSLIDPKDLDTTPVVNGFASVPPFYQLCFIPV
Cytochrome P450 1A2 (Homo sapiens), sequence (P05177 whole entry, looked up): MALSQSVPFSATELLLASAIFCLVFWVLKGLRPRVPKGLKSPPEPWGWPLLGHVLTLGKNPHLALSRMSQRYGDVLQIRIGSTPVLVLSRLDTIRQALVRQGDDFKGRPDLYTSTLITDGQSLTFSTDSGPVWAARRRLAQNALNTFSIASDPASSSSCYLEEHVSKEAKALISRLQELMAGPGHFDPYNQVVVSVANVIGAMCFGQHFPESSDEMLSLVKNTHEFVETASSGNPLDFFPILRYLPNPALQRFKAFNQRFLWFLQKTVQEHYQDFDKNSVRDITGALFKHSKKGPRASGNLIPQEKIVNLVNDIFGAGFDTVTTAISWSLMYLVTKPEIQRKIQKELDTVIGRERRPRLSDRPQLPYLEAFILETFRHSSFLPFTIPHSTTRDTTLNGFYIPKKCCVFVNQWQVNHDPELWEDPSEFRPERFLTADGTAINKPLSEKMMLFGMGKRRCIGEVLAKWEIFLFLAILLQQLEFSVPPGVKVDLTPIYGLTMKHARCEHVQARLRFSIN
Cytochrome P450 3A4 (Homo sapiens), sequence (P08684 whole entry, looked up): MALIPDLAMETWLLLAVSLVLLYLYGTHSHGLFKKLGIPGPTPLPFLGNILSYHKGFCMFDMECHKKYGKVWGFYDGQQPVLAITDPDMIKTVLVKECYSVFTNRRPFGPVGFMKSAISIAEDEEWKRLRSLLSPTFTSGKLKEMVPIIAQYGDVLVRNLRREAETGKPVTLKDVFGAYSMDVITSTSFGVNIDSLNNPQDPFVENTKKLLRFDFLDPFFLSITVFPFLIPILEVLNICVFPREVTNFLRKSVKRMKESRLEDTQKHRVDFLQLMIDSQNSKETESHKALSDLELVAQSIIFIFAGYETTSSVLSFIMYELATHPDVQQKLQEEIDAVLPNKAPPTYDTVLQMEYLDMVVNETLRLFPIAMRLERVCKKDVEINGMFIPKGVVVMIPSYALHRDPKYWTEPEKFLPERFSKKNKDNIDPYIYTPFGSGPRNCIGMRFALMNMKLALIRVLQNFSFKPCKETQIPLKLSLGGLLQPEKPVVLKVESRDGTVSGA

CC1=CC(O)CC(C)(C)C1 (configuration not stated)
inactive: Potency [1] | Potency [2] | outcome [3] | Potency [4] | Potency [5] | Potency [6] | Potency [7] | Potency [8] | Potency [9] | Potency [10] | Potency [11]

CCCOCCOCCO
inactive: Potency [1] | Potency [2] | outcome [3] | Potency [4] | Potency [5] | Potency [6] | Potency [7] | Potency [8] | Potency [9] | Potency [10] | Potency [11]

N#C[C@@H]1C[C@@H]2C[C@@H]2N1C(=O)[C@@H](N)C12CC3CC(CC(O)(C3)C1)C2
inactive: Potency [1] | Potency [2] | outcome [3] | Potency [4] | Potency [5] | Potency [7] | Potency [8] | Potency [9] | Potency [11]
active: Potency [6] 38.9 µM

C=CCOC(=O)/C=C\C(=O)OCC=C
active: Potency [9] 28.8 µM
inactive: Potency [1] | Potency [2] | outcome [3] | Potency [4] | Potency [5] | Potency [6] | Potency [10]

CCCCCCOC(=O)CCCCCCCC(=O)OCCCCCC
inactive: Potency [1] | Potency [2] | outcome [3] | Potency [4] | Potency [5] | Potency [6] | Potency [7] | Potency [8] | Potency [10] | Potency [11]

Cc1cc(S(=O)(=O)O)ccc1N=Nc1c(O)ccc2ccccc12
inactive: Potency [1] | outcome [3] | Potency [5] | Potency [10]
active: Potency [2] 27.3 µM | Potency [4] 30.6 µM | Potency [6] 39.9 µM | Potency [7] 20 µM | Potency [8] 31.7 µM | Potency [9] 25.2 µM | Potency [11] 39.9 µM

NC(=O)N(O)[C@@H]1C=C[C@H](Oc2cccc(Oc3ccc(F)cc3)c2)C1
inactive: Potency [1] | outcome [3] | Potency [4]
active: Potency [2] 68.6 µM | Potency [5] 19.3 µM | Potency [6] 5.03 µM | Potency [7] 8.94 µM | Potency [8] 31.7 µM | Potency [9] 7.96 µM | Potency [11] 0.894 µM

O=S(=O)(c1ccccc1)c1ccc(Cl)cc1
inactive: Potency [1] | Potency [2] | outcome [3] | Potency [4] | Potency [8] | Potency [10] | Potency [11]
active: Potency [5] 30.6 µM | Potency [7] 3.99 µM | Potency [9] 44.8 µM

CCC(C)=O
inactive: Potency [1] | Potency [2] | outcome [3] | Potency [4] | Potency [5] | Potency [6] | Potency [7] | Potency [8] | Potency [10] | Potency [11]

[O]=[Bi]
inactive: caspase activation [1] -1.09% [at 8.39 µM] | activity change, negative = cytotoxicity [2] -0.807% [at 8.39 µM] | caspase-3/7 activation [3] -0.359% [at 8.39 µM] | activity change, negative = cytotoxicity [4] -1.33% [at 8.39 µM] | activation [5] 1.61% [at 8.39 µM] | activity change, negative = inhibition [6] -0.389% [at 10.5 µM] | activity change, negative = inhibition [7] -17.2% [at 10.5 µM] | activity change, negative = inhibition [8] 1.73% [at 10.5 µM] | activity change, negative = inhibition [9] -11% [at 10.5 µM] | activity change, negative = inhibition [10] -0.289% [at 6.97 µM] | activity change, negative = inhibition [11] 0.199% [at 10.5 µM]

— PubChem BioAssay (Tox21)
